An excerpt weighted towards active compounds, which were near 18% of everything screened.
GCN5L2 inh: GCN5L2 (KAT2A) acetyltransferase inhibition; Q92830; GCN5L2 HAT assay, ThioGlo1 CoA-SH fluorescence; Potency, µM (doses to about 58.9 µM), for inactives: at the top dose activity change, negative = inhibition, hits mostly inhibitors; hit rate 0.21% among 390,000; AID 504327
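GCN5L2 (20nM final) in 50mM HEPES, 0.1mM EDTA pH 7.5, 0.01% Tween-20 was preincubated 15 min at room temperature with compound, then given ThioGlo1 (50uM), H3(1-25) peptide (75uM) and acetyl-CoA (70uM); CoA-thiol fluorescence (Ex340/Em540) was read at 0 and 20 min.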
DT40 TDP1 CPT: growth inhibition of DT40 Tdp1-/-;hTDP1 cells with camptothecin (screen for TDP1 inhibitors); chicken DT40 Tdp1-/-;hTDP1 cells + 20 nM CPT, ATP luminescence, 48 h; Potency, µM (highest dose often 46.2 µM), without a hit: at the top dose activity change, negative = growth inhibition, hits mostly inhibitors; hit rate 12% among 420,000; AID 686979; also: nearly all actives have a fitted effect of over 55% in size
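Chicken DT40 Tdp1-/- cells complemented with human TDP1, 400 cells/well, exposed to compounds plus 20 nM camptothecin for at least 48 h at 37 C; viability read as ATP content by CellTiter-Glo luminescence.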
VDR inhibitor: inhibitors of human vitamin D receptor; VDR-SRC2-3 peptide fluorescence polarization, 2 h; P11473; Potency, µM, without a hit: max response, negative = inhibition, hits mostly inhibitors; hit rate 0.93% among 400,000
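Compounds are added to VDR with labelled SRC2-3 coactivator peptide and held 2 h at room temperature. Inhibition of the VDR–peptide interaction is then read as a change in fluorescence polarization.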
PLK1 PBD inh: inhibitors of human PLK1 polo-box domain binding; hit rate 2.8% among 360,000; Plk1 PBD binding of FITC phosphopeptide, fluorescence polarization; Potency, µM, inactives show max response, negative = inhibition, usual class: inhibitors; also: series mostly up to about 57 µM; nearly all actives have a fitted effect of over 65% in size
TDP1 cell noCPT: qHTS for Inhibitors of human tyrosyl-DNA phosphodiesterase 1 (TDP1): qHTS in cells in absence of CPT. AID 686978, 2013. Potency, µM (series often up to 46.2 µM), for the others: at the top dose activity change, negative = growth inhibition, actives largely listed as inhibitors. DT40 Tdp1-/- hTDP1 cells, no CPT, ATP luminescence, 48 h. hit rate 15% among 420,000; also: nearly all actives have a fitted effect of over 55% in size
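Camptothecin absent (DMSO only). Human TDP1-complemented DT40 knockout cells, 400 cells/well, 37 °C for minimum 48 hr; ATP measured via CellTiter-Glo, 30 min dark incubation, luminescence.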
TDP1 inh: blocks human tyrosyl-DNA phosphodiesterase 1. recombinant TDP1, AlphaScreen DNA substrate cleavage. Potency, µM (doses to about 130 µM), inactives show at the highest dose activity change, negative = inhibition, hits mostly inhibitors. hit rate 0.28% among 350,000. AID 485290; also: nearly all actives have a fitted effect of over 40% in size
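Recombinant human Tdp1 (E. coli-expressed, 1 nM final) preincubated with compounds 15 min at room temperature, then 5'-biotin/3'-phosphotyrosine-FITC DNA substrate (15 nM final) added for 5 min. AlphaScreen beads (10 ug/ml final) added 10 min; cleavage lowers signal.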
An asterisk follows results filed as active; ? = inconclusive; · = not tested or not shown; [ ] = another dose, or the depositor's remark. Calls follow the shape of the dose curve; as a rule, active = well fitted curve in the direction sought with a large enough effect; inconclusive = small, poorly fitted or top-dose-only effect, or another doubt; inactive = no such curve, though single readings can be large; an effect the other way counts as inactive or inconclusive. % is scaled to controls: 0 for no effect and ±100 for the full control effect; potency is read from the fitted curve at half-maximal effect.

SMILES | GCN5L2 inh | DT40 TDP1 CPT | VDR inhibitor | PLK1 PBD inh | TDP1 cell noCPT | TDP1 inh
Cc1cccc(NC(=S)NC2CCCC2)c1 | -2% | ? | 0% | 2% | 15µM* | -5%
Cc1ccc(CNC(=O)[C@H](C)[C@H]2C[C@]2(C)[C@H](NC(=O)OCc2ccccc2)c2ccccc2)o1 | -2% | ? | -4% | -16% | 16µM* | 4%
Fc1ccc(C(OCCCc2cnc[nH]2)c2ccc(F)cc2)cc1 | -8% | · | -9% | · | · | 16%[56.1 µM]
O=C1c2ccccc2C(=O)N1CCSc1ccccc1 | -10% | 2% | -2% | 27µM* | -9% | -3%
Cc1cccc(-n2c(C)cc(C(=O)C(=O)Nc3ccccc3F)c2C)c1C | -8% | ? | -6% | · | ? | 6%
CCCN(Cc1nnc(-c2ccccc2Cl)o1)C(=O)c1cc([N+](=O)[O-])cc([N+](=O)[O-])c1 | -5% | 6.5µM* | 7% | -7% | 6.5µM* | 5%
O=c1[nH]ncn1-c1ccc(Br)cc1 | -10% | -2% | -8% | 0% | 8% | 5%
O=C(NC1CCCC1)C(c1ccccc1)n1c(Cc2cc(F)cc(F)c2)nc2ccccc21 (stereo not drawn) | · | 18µM* | · | -2% | ? | ·
O=C1c2ccccc2N2C(=O)c3ccccc3[C@H]2N1c1ccccc1 | -3%[0.501 µM] | 16µM* | 21% | -5% | 18µM* | -1%
CCOc1ccc(NC(=O)c2cc3cc(C)ccc3n2C)cc1 | -10% | -4% | 7% | · | -21% | 4%
CCCN1CCc2nc(N3CCN(CC)CC3)ncc2C1 | 2% | -1% | 15% | · | 5% | 1%
CCc1ccccc1NC(=O)CN(C)C(=O)Cn1ncc(Cl)c(Cl)c1=O | -4% | 5.8µM* | -24% | -9% | 6.5µM* | 1%
COc1cc([C@H]2c3cc4c(cc3[C@@H](O)[C@@H]3COC(=O)[C@H]23)OCO4)cc(OC)c1OC | 2%[21.4 µM] | · | -5% | · | · | 11%[21 µM]
Cc1ccc(Cl)c(OCC(=O)Nc2cc(S(=O)(=O)N3CCOCC3)ccc2N2CCCC2)c1 | -8% | 16µM* | 4% | 0% | -61% | 3%
Cc1ccc(CN2CCN(C3CCN(S(=O)(=O)N(C)C)CC3)C(=O)C2=O)cc1 | 18% | 2% | 8% | · | 10% | 5%
O=C(NC[C@H](O)c1ccccc1)c1ccccc1 | · | -13%[9.04 µM] | 2% | · | -9%[9.04 µM] | 3%
CC(=O)N1CCC2(CC1)CN(c1ccncc1)C2 | -1% | 2% | -2% | · | -8% | ·
CN(CCOc1ccccc1)c1ccc(S(=O)(=O)N2CCCCC2)cn1 | -15% | ? | -9% | 4% | 21µM* | -5%
COCOCCn1cc(CN2CCS(=O)(=O)N(Cc3ccc(-c4cccc(CO)c4)cc3)C(C)C2=O)nn1 (stereo not drawn) | · | 1% | · | 8% | -15% | ·
FC(F)(F)c1cccc(N2CCN(c3nc4ccccc4n4cnnc34)CC2)c1 | -7% | ? | -2% | · | 23µM* | 1%
COc1ccccc1C(CNc1ncnc2sc(C)c(C)c12)N(C)C (stereo not drawn) | -3% | ? | -7% | -12% | 21µM* | -3%
CC(C)c1ccc(NC(=O)c2ccc3oc(=O)c(S(=O)(=O)c4ccc(F)cc4)cc3c2)cc1 | -1% | ? | 0% | · | 7.3µM* | 5%
COc1cc(OC)c(C(=O)OCC(=O)Nc2cccc(S(=O)(=O)NC3=NCCCCC3)c2)cc1OC | · | ? | -9% | 4% | ? | ·
Cc1cc(C)n(-c2nc3ccccc3nc2N2CCN(C(=O)c3ccccc3)CC2)n1 | 1% | -19% | 4% | -4% | -29% | 0%
CCC(=O)Oc1ccc(C/C(=N\O)c2ccc(O)cc2O)o1 | -2% | ? | 9% | ? | 18µM* | -14%
